Results filed as inconclusive are left out. Calls of active or inactive are those of the source. How the source made its calls, unless noted: active means hit-call score of the fitted dose curve at least 0.9, where 1 is the maximum; inconclusive means response in the unintended direction; inactive means score below 0.9.
Tests used:
[1] = TOX21_p53_BLA_p2_viability: Viability Assessment in the Tox21 HCT-116 p53 Agonism Beta-lactamase Assay, Phase 2 (AID 2283591);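 further: compound exposure lasted 16 h at 37 °C; actives lower the ATP signal meaning cytotoxicity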
Method in brief: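 Cytotoxicity readout: CellTiter-Glo ATP luminescence, 30 min at room temperature, after the beta-lactamase read. Cells were HCT116 exposed 16 h at 37C to compounds pin-transferred at 217-fold dilution from DMSO stocks.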

[2] = target: Cellular tumor antigen p53 (Homo sapiens) (UniProt P04637); assay: TOX21_p53_BLA_p2_ratio: Tox21 HCT-116 p53 Agonism Beta-lactamase Assay, Ratio, Phase 2 (AID 2283592)
Method in brief: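 Gain-of-signal p53 agonism was scored from the beta-lactamase FRET ratio (460/530 nm, 405 nm excitation) in HCT116 cells treated 16 h at 37C, 5% CO2, with DMSO serving as negative control and baseline.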

[3] = target: Cellular tumor antigen p53 (Homo sapiens) (UniProt P04637); assay: TOX21_p53_BLA_p3_ratio: Tox21 HCT-116 p53 Agonism Beta-lactamase Assay, Ratio, Phase 3 (AID 2283596)
Method in brief: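 HCT116 p53-bla cells (4000/well) given compound in DMSO (217-fold dilution) after 5 h, incubated 16 h at 37C. CCF4-AM substrate 2 h at room temperature; 460/530 nm emission ratio, gain fitted against DMSO.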

[4] = TOX21_p53_BLA_p4_viability: Viability Assessment in the Tox21 HCT-116 p53 Agonism Beta-lactamase Assay, Phase 4 (AID 2283597);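 further: hits lower the luminescence signal meaning cytotoxicity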
Method in brief: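 Following a 16 h exposure at 37C, the treated HCT116 wells were first read for the FRET ratio. They were then lysed with CellTiter-Glo, and ATP luminescence was recorded after 30 min at room temperature.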

[5] = target: Cellular tumor antigen p53 (Homo sapiens) (UniProt P04637); assay: TOX21_p53_BLA_p5_ratio: Tox21 HCT-116 p53 Agonism Beta-lactamase Assay, Ratio, Phase 5 (AID 2283599)
Method in brief: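 Beta-lactamase reporter ratio (blue 460 nm over green 530 nm, 405 nm excitation) after 2 h CCF4-AM loading, in HCT-116 cells exposed 16 h at 37 C to compounds pinned at 217-fold dilution. Increases relative to DMSO baseline scored.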

[6] = TOX21_p53_BLA_p5_viability: Viability Assessment in the Tox21 HCT-116 p53 Agonism Beta-lactamase Assay, Phase 5 (AID 2283600)
Method in brief: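 After the 460/530 nm beta-lactamase measurement, the wells received an ATP-detection luciferase reagent; signal was read 30 min later at RT. Compound treatment lasted 16 h on cells pre-incubated 5 h post-seeding.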

[7] = target: Cellular tumor antigen p53 (Homo sapiens) (UniProt P04637); assay: TOX21_p53_BLA_p4_ratio: Tox21 HCT-116 p53 Agonism Beta-lactamase Assay, Ratio, Phase 4 (AID 2283601)
Method in brief: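 Signal is the blue/green (460nm/530nm) ratio of cleaved versus uncleaved CCF4-AM substrate, read after 2 h substrate loading. Cells were HCT116 carrying the p53-responsive beta-lactamase reporter, dosed 16 h at 37C, 5% CO2; CellTiter-Glo measured in parallel.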

[8] = system: Brachyury (BRA) Protein Expression, Deisenroth Lab, TBXT (gene 6862); assay: CCTE_Deisenroth_DEVTOX-GLR_legacy_Bra: (Legacy) CCTE's DevTox GLR-Endo Assay Evaluation of Brachyury (BRA) Protein Expression, Deisenroth Lab (AID 2284329; active means hit-call score of the fitted dose curve at least 0.9, where 1 is the maximum; inactive means score below 0.9)
Method in brief: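 Human pluripotent RUES2-GLR line was exposed twice during 48 h differentiation to a 10-point series, 1 nM - 200 uM. Fraction of Bra-positive cells was scored by imaging against pluripotent baseline and fitted after 0.2% DMSO subtraction.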

[9] = CCTE_Deisenroth_DEVTOX-GLR_legacy_CellCount: (Legacy) Viability Assessment in CCTE's DevTox GLR-Endo Assay, Deisenroth Lab (AID 2284331; active means hit-call score of the fitted dose curve at least 0.9, where 1 is the maximum; inactive means score below 0.9); details: actives raise or lower the signal
Method in brief: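 RUES2-GLR human pluripotent cells were seeded 24 h, then differentiated 48 h with two compound doses at 24 h intervals (10-point, 1 nM - 200 uM). Fixed nuclei were imaged and counted; bidirectional fitting versus 0.2% DMSO.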

[10] = system: SRY-box transcription factor 17 (SOX17) Protein Expression, Deisenroth Lab, SOX17 (gene 64321); assay: CCTE_Deisenroth_DEVTOX-GLR_legacy_Sox17: (Legacy) CCTE's DevTox GLR-Endo Assay Evaluation of SRY-box transcription factor 17 (SOX17) Protein Expression, Deisenroth Lab (AID 2284341; active means hit-call score of the fitted dose curve at least 0.9, where 1 is the maximum; inactive means score below 0.9); details: actives raise or lower the signal
Method in brief: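 Percent SOX17-positive cells, scored by high-content imaging as mean intensity exceeding pluripotent-control median by 5x BMAD, divided by cell count. Human RUES2-GLR endoderm differentiation, 48 h, two exposures 24 h apart, 1 nM–200 uM; DMSO-referenced bidirectional fitting.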

[11] = system: SRY-box transcription factor 2 (SOX2) Protein Expression, Deisenroth Lab, SOX2 (gene 6657); assay: CCTE_Deisenroth_DEVTOX-GLR_legacy_Sox2: (Legacy) CCTE's DevTox GLR-Endo Assay Evaluation of SRY-box transcription factor 2 (SOX2) Protein Expression, Deisenroth Lab (AID 2284346; active means hit-call score of the fitted dose curve at least 0.9, where 1 is the maximum; inactive means score below 0.9)
Method in brief: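 hPSC RUES2-GLR, 384-well; 24 h seed → 48 h endoderm differentiation, 2 doses q24h, 1 nM–200 uM. Fix, nuclear dye, 5 fields/well. Sox2+ cells/cell count; cell positive if >5x BMAD over endoderm ctrl; gain direction vs DMSO.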

[12] = system: SRY-box transcription factor 17 (SOX17) Protein Expression, Deisenroth Lab, SOX17 (gene 64321); assay: CCTE_Deisenroth_DEVTOX-GLR_Endo_SOX17: CCTE's DevTox GLR-Endo Assay Evaluation of SRY-box transcription factor 17 (SOX17) Protein Expression, Deisenroth Lab (AID 2284413; active means hit-call score of the fitted dose curve at least 0.9, where 1 is the maximum; inactive means score below 0.9)
Method in brief: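 Seed RUES2-GLR cells 24 h; start endoderm differentiation; dose at 0 and 24 h (1 nM - 200 uM, 10 points); fix at 48 h, stain nuclei, image 5 fields/well; compute SOX17+/total cells vs 0.2% DMSO.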

[13] = system: Brachyury (BRA) Protein Expression, TBXT (gene 6862); assay: CCTE_Deisenroth_DEVTOX-GLR_Endo_BRA: CCTE's DevTox GLR-Endo Assay Evaluation of Brachyury (BRA) Protein Expression, Deisenroth Lab (AID 2284417; active means hit-call score of the fitted dose curve at least 0.9, where 1 is the maximum; inactive means score below 0.9)
Method in brief: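 Endpoint is the fraction of BRA reporter-positive cells over total nuclei, corrected by subtracting the 0.2% DMSO value. Chemicals (1 nM - 200 uM, 10 points) were dosed twice during 48 h differentiation of RUES2-GLR cells, read by imaging.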

[14] = CCTE_Deisenroth_DEVTOX-GLR_Endo_CellCount: Viability Assessment in CCTE's DevTox GLR-Endo Assay, Deisenroth Lab (AID 2284420; active means hit-call score of the fitted dose curve at least 0.9, where 1 is the maximum; inactive means score below 0.9)
Method in brief: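 Percent change in nuclear-stain cell counts versus 0.2% DMSO, from high-content imaging over 5 fields per well. Over a 48 h endoderm differentiation, RUES2-GLR cells received two doses 24 h apart across a 1 nM–200 uM series, with n=4.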

[15] = system: SRY-box transcription factor 2 (SOX2) Protein Expression, Deisenroth Lab, SOX2 (gene 6657); assay: CCTE_Deisenroth_DEVTOX-GLR_Pluri_SOX2: CCTE's DevTox GLR-Pluri Assay Evaluation of SRY-box transcription factor 2 (SOX2) Protein Expression, Deisenroth Lab (AID 2284428; active means hit-call score of the fitted dose curve at least 0.9, where 1 is the maximum; inactive means score below 0.9)
Method in brief: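 Percent SOX2+ cells (SOX2+ count per total cells, fluorescent imaging) in RUES2-GLR human pluripotent line, expressed relative to 0.2% DMSO. Compounds dosed twice at 24 h intervals during 48 h, 1 nM - 200 uM, 10 concentrations.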

[16] = system: Brachyury (BRA) Protein Expression, Deisenroth Lab, TBXT (gene 6862); assay: CCTE_Deisenroth_DEVTOX-GLR_Pluri_BRA: CCTE's DevTox GLR-Pluri Assay Evaluation of Brachyury (BRA) Protein Expression, Deisenroth Lab (AID 2284429)
Method in brief: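 An inducible fluorescent BRA reporter in RUES2-GLR cells tracks mesoderm differentiation. Compounds (10 concentrations, 1 nM - 200 uM) are dosed twice within a 48-h differentiation. The endpoint subtracts the 0.2% DMSO control from percent BRA+ cells.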

[17] = CCTE_Deisenroth_DEVTOX-GLR_Pluri_CellCount: Viability Assessment in CCTE's DevTox GLR-Pluri Assay Evaluation of Total Cell Counts, Deisenroth Lab (AID 2284430; active means hit-call score of the fitted dose curve at least 0.9, where 1 is the maximum; inactive means score below 0.9)
Method in brief: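 RUES2-GLR human pluripotent cells, seeded 24 h, then differentiated 48 h with two chemical exposures 24 h apart; 10-point series 1 nM - 200 uM. Fixed, nuclear-stained, imaged (5 fields/well); nuclei count as % change vs 0.2% DMSO.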

Measured: AC50

Sequence of Cellular tumor antigen p53 (Homo sapiens) (P04637 whole entry, looked up): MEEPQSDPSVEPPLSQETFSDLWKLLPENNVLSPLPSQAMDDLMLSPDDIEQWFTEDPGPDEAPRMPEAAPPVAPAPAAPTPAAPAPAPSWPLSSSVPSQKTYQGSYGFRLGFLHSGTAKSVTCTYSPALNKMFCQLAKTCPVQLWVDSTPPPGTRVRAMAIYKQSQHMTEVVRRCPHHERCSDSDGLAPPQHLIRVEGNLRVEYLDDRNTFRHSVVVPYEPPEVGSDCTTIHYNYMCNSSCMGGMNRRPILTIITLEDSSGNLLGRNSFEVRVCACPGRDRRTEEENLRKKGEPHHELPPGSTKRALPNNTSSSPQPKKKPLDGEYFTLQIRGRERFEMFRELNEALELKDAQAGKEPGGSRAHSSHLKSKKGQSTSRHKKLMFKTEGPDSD

NCCNCCNCCN
inactive: [1] | [2] | [3] | [4] | [5] | [6] | [7]

CC(C)(O)C(=O)O
inactive: [1] | [2] | [3] | [4] | [5] | [7]

O=c1[nH]c(=O)n([C@H]2C[C@H](O)[C@@H](CO)O2)cc1Br
active: [8] 11.7 µM | [9] 10.2 µM | [10] 0.857 µM | [11] 14.4 µM | [12] 0.657 µM | [13] 32.8 µM | [14] 10.2 µM | [15] 3.42 µM | [16] 79.6 µM | [17] 23.7 µM
inactive: [1] | [2] | [3] | [4] | [5] | [6] | [7]

— PubChem BioAssay (EPA / NIEHS)
